Experimental data published in the supplement of paper PMC4466140.

What was measured:
Assay in all cases: SPOT peptide array binding signal intensity (averaged, normalized) (arbitrary units (background-subtracted, floor 0; scale differs between SH3 domains)); higher = stronger binding of the SH3 domain to the peptide
ScBbc1 = biological target: ScBbc1
In short: (§1)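 GST-fused SH3 domains from four yeast species were expressed in E. coli BL21(DE3), purified on glutathione Sepharose and incubated at 10 μg/ml overnight at 4°C in TBS-based blocking buffer on cellulose membranes carrying synthetic 15-mer peptides, with cysteines replaced by serines. Bound protein was detected with anti-GST antibody, an HRP anti-mouse secondary and luminol, then imaged and quantified with Genespotter. Binding signal is the normalized, background-subtracted spot intensity averaged over replicates, in arbitrary units that differ between domains.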

ScBem1-D1 = biological target: ScBem1-D1
In short: as §1

ScBzz1-D1 = biological target: ScBzz1-D1
In short: as §1

ScBzz1-D2 = biological target: ScBzz1-D2
In short: as §1

ScCyk3 = biological target: ScCyk3
In short: as §1

ScFus1 = biological target: ScFus1
In short: as §1

ScHof1 = biological target: ScHof1
In short: as §1

ScHse1 = biological target: ScHse1
In short: as §1

ScLsb1 = biological target: ScLsb1
In short: as §1

ScLsb2 = biological target: ScLsb2
In short: as §1

ScLsb3 = biological target: ScLsb3
In short: as §1

ScLsb4 = biological target: ScLsb4
In short: as §1

ScMyo3 = biological target: ScMyo3
In short: as §1

ScMyo5 = biological target: ScMyo5
In short: as §1

ScNbp2 = biological target: ScNbp2
In short: as §1

ScPex13 = biological target: ScPex13
In short: as §1

ScRvs167 = biological target: ScRvs167
In short: as §1

ScSho1 = biological target: ScSho1
In short: as §1

ScSla1-D1-D2 = biological target: ScSla1-D1-D2
In short: as §1

ScSla1-D3 = biological target: ScSla1-D3
In short: as §1

SpAbp1-D1 = biological target: SpAbp1-D1
In short: as §1

SpBbc1 = biological target: SpBbc1
In short: as §1

SpBzz1-D1 = biological target: SpBzz1-D1
In short: as §1

SpBzz1-D2 = biological target: SpBzz1-D2
In short: as §1

SpCyk3 = biological target: SpCyk3
In short: as §1

SpHof1 = biological target: SpHof1
In short: as §1

SpHof1-2 = biological target: SpHof1-2
In short: as §1

SpHof1-3 = biological target: SpHof1-3
In short: as §1

SpHse1 = biological target: SpHse1
In short: as §1

SpLsb1 = biological target: SpLsb1
In short: as §1

SpLsb4 = biological target: SpLsb4
In short: as §1

SpMyo1 = biological target: SpMyo1
In short: as §1

SpNbp2 = biological target: SpNbp2
In short: as §1

SpPex13 = biological target: SpPex13
In short: as §1

SpRvs167 = biological target: SpRvs167
In short: as §1

SpSla1-D1-D2 = biological target: SpSla1-D1-D2
In short: as §1

SpSla1-D3 = biological target: SpSla1-D3
In short: as §1

B1: unnamed (peptide)
chain: NNQRRKPLLLNIGDH
SPOT peptide array binding signal intensity (ScBbc1): ≤ 0
SPOT peptide array binding signal intensity (ScBem1-D1): 3
SPOT peptide array binding signal intensity (ScBzz1-D1): 16.5
SPOT peptide array binding signal intensity (ScBzz1-D2): ≤ 0
SPOT peptide array binding signal intensity (ScCyk3): 33
SPOT peptide array binding signal intensity (ScFus1): 272
SPOT peptide array binding signal intensity (ScHof1): 0.5
SPOT peptide array binding signal intensity (ScHse1): 1820
SPOT peptide array binding signal intensity (ScLsb1): ≤ 0
SPOT peptide array binding signal intensity (ScLsb2): ≤ 0
SPOT peptide array binding signal intensity (ScLsb3): 68
SPOT peptide array binding signal intensity (ScLsb4): ≤ 0
SPOT peptide array binding signal intensity (ScMyo3): ≤ 0
SPOT peptide array binding signal intensity (ScMyo5): ≤ 0
SPOT peptide array binding signal intensity (ScNbp2): 112
SPOT peptide array binding signal intensity (ScPex13): ≤ 0
SPOT peptide array binding signal intensity (ScRvs167): 4.33
SPOT peptide array binding signal intensity (ScSho1): 676
SPOT peptide array binding signal intensity (ScSla1-D1-D2): 37
SPOT peptide array binding signal intensity (ScSla1-D3): ≤ 0
SPOT peptide array binding signal intensity (SpAbp1-D1): 384
SPOT peptide array binding signal intensity (SpBbc1): 0.5
SPOT peptide array binding signal intensity (SpBzz1-D1): 136
SPOT peptide array binding signal intensity (SpBzz1-D2): ≤ 0
SPOT peptide array binding signal intensity (SpCyk3): ≤ 0
SPOT peptide array binding signal intensity (SpHof1): 93.2
SPOT peptide array binding signal intensity (SpHof1-2): 2.5
SPOT peptide array binding signal intensity (SpHof1-3): 892
SPOT peptide array binding signal intensity (SpHse1): 1730
SPOT peptide array binding signal intensity (SpLsb1): ≤ 0
SPOT peptide array binding signal intensity (SpLsb4): ≤ 0
SPOT peptide array binding signal intensity (SpMyo1): ≤ 0
SPOT peptide array binding signal intensity (SpNbp2): 133
SPOT peptide array binding signal intensity (SpPex13): ≤ 0
SPOT peptide array binding signal intensity (SpRvs167): ≤ 0
SPOT peptide array binding signal intensity (SpSla1-D1-D2): ≤ 0
SPOT peptide array binding signal intensity (SpSla1-D3): ≤ 0
